Screening data: PubChem BioAssay, National Center for Advancing Translational Sciences (NCATS)
TDP1 cell noCPT: qHTS for Inhibitors of human tyrosyl-DNA phosphodiesterase 1 (TDP1): qHTS in cells in absence of CPT; DT40 Tdp1-/- hTDP1 cells, no CPT, ATP luminescence, 48 h; Potency, µM (series often up to 46.2 µM), actives largely listed as inhibitors; 420,000 compounds, 15% hits; also: nearly all actives have a fitted effect of over 55% in size
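Luminescent ATP content (CellTiter-Glo) served as the growth readout. Knockout chicken DT40 cells expressing human TDP1 were exposed to compounds without camptothecin for a minimum 48 hr at 37 °C.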
ClpP mod: qHTS Assay for Activators of ClpP. purified B. subtilis ClpP, FRET peptide cleavage, 20 min. AID 651965, 2013. ATP-dependent Clp protease proteolytic subunit (Bacillus subtilis (strain 168)), P80244. Potency, µM (titrated, usually from 57.5 µM). 340,000 compounds, 1.9% hits; active = well fitted falling curve with a large enough effect; inconclusive = small, poorly fitted or top-dose-only effect; inactive = no such curve, though single readings can be large or run the other way; also: the source files actives as falling curves though it sought activators and does not explain the sign; nearly all actives have a fitted effect of over 65% in size
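FRET quenching reversal measured ClpP activation: 10 microg/mL B. subtilis ClpP at pH 8 with the FRET-FV decapeptide, read at 430 nm after 320 nm excitation. The 20-min minus 0-min signal was scaled between DMSO/no-enzyme wells and ADEP (5.8 microM final).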
TDP1 block: TDP1 (human) enzyme inhibition. Q9NUW8. recombinant TDP1, AlphaScreen DNA substrate cleavage. Potency, µM (titrated, usually from 130 µM), actives largely listed as inhibitors. 350,000 compounds, 0.28% hits. AID 485290; also: nearly all actives have a fitted effect of over 40% in size
Target sequence (Q9NUW8 whole entry, looked up): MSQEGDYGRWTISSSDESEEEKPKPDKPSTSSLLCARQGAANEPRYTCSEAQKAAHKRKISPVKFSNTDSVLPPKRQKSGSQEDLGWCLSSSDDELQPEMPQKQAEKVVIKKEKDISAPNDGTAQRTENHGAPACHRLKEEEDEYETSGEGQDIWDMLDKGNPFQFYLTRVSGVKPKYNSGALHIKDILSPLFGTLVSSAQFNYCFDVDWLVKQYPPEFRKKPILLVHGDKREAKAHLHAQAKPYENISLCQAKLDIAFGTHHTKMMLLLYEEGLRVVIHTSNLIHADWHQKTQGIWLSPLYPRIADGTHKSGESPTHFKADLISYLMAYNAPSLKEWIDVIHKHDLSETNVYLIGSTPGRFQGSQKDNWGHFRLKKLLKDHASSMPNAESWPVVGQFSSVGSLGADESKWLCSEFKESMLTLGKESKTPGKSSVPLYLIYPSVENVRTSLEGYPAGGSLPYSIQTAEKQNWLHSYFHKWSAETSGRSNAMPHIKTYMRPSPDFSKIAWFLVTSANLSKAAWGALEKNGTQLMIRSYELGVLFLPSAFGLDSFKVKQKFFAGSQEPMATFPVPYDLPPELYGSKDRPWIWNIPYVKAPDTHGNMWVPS
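Recombinant human Tdp1 (E. coli-expressed, 1 nM final) preincubated with compounds 15 min at room temperature, then 5'-biotin/3'-phosphotyrosine-FITC DNA substrate (15 nM final) added for 5 min. AlphaScreen beads (10 ug/ml final) added 10 min; cleavage lowers signal.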
TDP1 cell CPT: growth inhibition of DT40 Tdp1-/-;hTDP1 cells with camptothecin (screen for TDP1 inhibitors). chicken DT40 Tdp1-/-;hTDP1 cells + 20 nM CPT, ATP luminescence, 48 h. 420,000 compounds, 12% hits. Potency, µM (series often up to 46.2 µM), actives largely listed as inhibitors; also: nearly all actives have a fitted effect of over 55% in size
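Chicken DT40 Tdp1-/- cells complemented with human TDP1, 400 cells/well, exposed to compounds plus 20 nM camptothecin for at least 48 h at 37 C; viability read as ATP content by CellTiter-Glo luminescence.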
Of the large screens only hits and unclear results are named; the others gave an inactive call. Sampled rows, rich in hits. Any-hit rate of the full collection: about 17%. Unless noted, calls follow the shape of the dose curve; as a rule, active = well fitted curve in the direction sought with a large enough effect; inconclusive = small, poorly fitted or top-dose-only effect, or another doubt; inactive = no such curve, though single readings can be large; an effect the other way counts as inactive or inconclusive.

c1cc[n+](CCC[n+]2ccccc2)cc1	none (no result: TDP1 block)
CCCCN(CC)C(=O)C1CCCN(c2ncnc3c2nc2n3CCCCC2)C1 (stereo unspecified)	TDP1 cell noCPT 21µM, TDP1 cell CPT inconclusive
Cc1noc2ncnc(N3CCCC(C(=O)NCCC(C)C)C3)c12 (stereo unspecified)	TDP1 cell noCPT 7.3µM, TDP1 cell CPT 8.2µM
CCN(C[C@H]1N[C@@](Cc2ccccc2)(C(=O)OC)[C@H]2C(=O)N(C)C(=O)[C@@H]12)S(=O)(=O)c1ccc(OC(F)(F)F)cc1	TDP1 cell noCPT 16.4µM, TDP1 cell CPT inconclusive
Cc1ccc(Nc2cc(C(=O)NC3CCCC3)c3ccccc3n2)cc1C	TDP1 cell noCPT 15µM, TDP1 cell CPT 13µM
CCC(C)NC(=O)Cn1cccc1C(=O)c1ccccc1 (stereo unspecified)	none
CC(C)NC(=O)Nc1ccc2c(c1)C(=O)N([C@H](C)CO)C[C@H](C)[C@@H](CN(C)C(=O)Nc1ccc3c(c1)OCO3)O2	none
CSc1ccc(C(=O)C2CCCN(C(=O)c3cc4cc(F)ccc4[nH]3)C2)cc1 (stereo unspecified)	TDP1 cell noCPT 18µM, TDP1 cell CPT 18µM (no result: ClpP mod)
O=C(/C=C/[C@H]1O[C@@H](n2ccc(=O)[nH]c2=O)[C@H](O)[C@@H]1O)NCCCc1ccccc1	none (no result: TDP1 block)
COc1ccc(-c2c(-c3ccsc3)oc3ccc(N4CCOCC4)cc23)cc1	TDP1 cell noCPT 16µM, TDP1 cell CPT inconclusive (no result: TDP1 block)
CCN(CC)CCNC(=O)c1cc(Sc2nnc(C)s2)nc2ccccc12	none
CCN(CC)c1ccc(S(=O)(=O)N2CCOCC2)cc1NC(=O)CSc1ccccc1	TDP1 cell noCPT inconclusive, TDP1 cell CPT 16µM
CCCCCCCN	none (no result: TDP1 cell noCPT, ClpP mod, TDP1 cell CPT)
CCN(CC)c1ccc(S(=O)(=O)N2CCOCC2)cc1NC(=O)CN1C(=O)NC2(CCCC2)C1=O	none
Cc1ccc(C)c(NC(=O)CSc2n[nH]c(-c3ccncc3)n2)c1	none
CCCOc1ccc(/C=C/C(=O)N2CCN(C(=O)c3ccco3)CC2)cc1OC	TDP1 cell noCPT 13µM, TDP1 cell CPT inconclusive (no result: TDP1 block)
Cc1nc(-c2ccc(Cl)cc2)sc1C1(C)CC(c2cccc(F)c2)=NO1 (stereo unspecified)	ClpP mod inconclusive
CC(=O)Nc1ccc(N2C(=O)CSC2c2cccc([N+](=O)[O-])c2)cc1 (stereo unspecified)	none (no result: ClpP mod)
COc1cccc(CS(=O)(=O)c2ccccc2)c1	none (no result: TDP1 cell noCPT, ClpP mod, TDP1 cell CPT)
Cc1nc2nc(SCC(=O)NC(C)c3ccccc3)nn2c(C)c1Cc1c(F)cccc1Cl (stereo unspecified)	TDP1 cell noCPT 16µM, TDP1 cell CPT 23µM
COCCNC(=S)N1CCC(C(=O)c2ccc(F)cc2)CC1	TDP1 cell noCPT inconclusive (no result: TDP1 block)
CCCCCCCCCCOC(=O)Cn1c(COc2ccccc2OC)[n+](C)c2ccccc21	TDP1 cell noCPT 1.3µM, TDP1 cell CPT 1µM (no result: ClpP mod)
CCCCNc1nc2c(c(=O)n(C)c(=O)n2C)n1CCC	TDP1 cell noCPT inconclusive, TDP1 cell CPT inconclusive (no result: TDP1 block)
Cc1ccsc1/C=C1/SC(N2CC(C)OC(C)C2)=NC1=O (stereo unspecified)	TDP1 cell noCPT 21µM, TDP1 cell CPT inconclusive
COC(=O)C1=C(C)NC2=C(C(=O)CC(C)(C)C2)C1c1cn(Cc2ccc(Br)cc2)nc1-c1ccccc1 (stereo unspecified)	TDP1 cell noCPT inconclusive, ClpP mod 32µM, TDP1 cell CPT inconclusive
CCc1ccc(Sc2cc(C(=O)NCCN3CCOCC3)c3ccccc3n2)cc1	TDP1 cell noCPT 15µM, TDP1 cell CPT inconclusive
CCOc1cc(C=C(C#N)C#N)ccc1Oc1ccc([N+](=O)[O-])cn1	TDP1 cell noCPT 13µM, TDP1 cell CPT 18µM
O=C1c2ccccc2-c2onc3c(Br)cc(NC4CCCCC4)c1c23	none
CN1CCC(C2(O)c3ccccc3CCc3ccccc32)CC1	TDP1 cell noCPT inconclusive, TDP1 cell CPT 18µM
Cn1nc(C(C)(C)C)cc1C(=O)N1CCCCC1c1cc(C(=O)NCc2cccnc2)no1 (stereo unspecified)	TDP1 cell noCPT 21µM, TDP1 cell CPT 23µM (no result: TDP1 block)
O=C(Nc1ccncc1)Nc1cccc(C(F)(F)F)c1	TDP1 cell noCPT 15µM, TDP1 cell CPT inconclusive
COc1ccccc1NC(=S)NCCc1ccc(F)cc1	TDP1 cell noCPT inconclusive (no result: ClpP mod)
COc1cccc(CN2C(=O)C3(C(C#N)=C(N)OC4=C3C(=O)CCC4)c3ccccc32)c1 (stereo unspecified)	TDP1 cell noCPT 0.92µM, TDP1 cell CPT 0.65µM
Cc1cc(NC(=O)NC(C(F)(F)F)C(F)(F)F)no1	none (no result: ClpP mod, TDP1 block)
O=C(N/C(=C\c1ccc(Br)cc1)C(=O)N1CCOCC1)c1ccc([N+](=O)[O-])cc1	none (no result: ClpP mod)
Cc1nn(-c2ccccc2)c2sc(C(=O)C(C#N)c3ccccn3)cc12 (stereo unspecified)	none (no result: TDP1 cell noCPT, ClpP mod, TDP1 cell CPT)
N#Cc1ccc(C(=O)N2CCCCC2c2cc(C(=O)Nc3ccccc3Cl)no2)cc1 (stereo unspecified)	TDP1 cell noCPT inconclusive (no result: TDP1 block)
Oc1ccc(N2CCN(C(c3ccc(Cl)cc3)c3nnnn3Cc3ccc(F)cc3)CC2)cc1 (stereo unspecified)	TDP1 cell noCPT inconclusive, TDP1 cell CPT inconclusive (no result: TDP1 block)
Cc1nc2nc(SCC(=O)O)nn2c(C)c1Cc1ccccc1Cl	none
COc1ccc(C(=O)N2CCc3cc4c(cc3C2C)OCCCO4)cc1 (stereo unspecified)	TDP1 cell noCPT 21µM, TDP1 cell CPT 21µM (no result: TDP1 block)
N#Cc1nc(-c2ccc(COc3ccc(Cl)cc3)o2)oc1N1CCN(c2ccccc2)CC1	none
CCOc1ccccc1Nc1sc(C(=O)c2ccc(Cl)cc2)c(N)c1C(=O)NCCc1ccccc1	TDP1 cell noCPT 21µM, TDP1 cell CPT 4.6µM
COc1ccc(C(=O)N/C(=C\c2cn(C)c3ccccc23)C(=O)OCCN(C)C)cc1	none (no result: TDP1 block)
CC1CCCN(S(=O)(=O)c2ccc(NC(=O)c3nc(SC(C)C)ncc3Cl)cc2)C1 (stereo unspecified)	TDP1 cell noCPT 13µM, TDP1 cell CPT 8.2µM
Cc1oc2ccc(O)c(CN3CCCCCC3)c2c1C(=O)Nc1cccc(C(F)(F)F)c1	TDP1 cell noCPT 5.2µM, TDP1 cell CPT 3.7µM
COc1cccc(CSc2nc3n(n2)C(c2cccs2)C(C(=O)Nc2ccccc2C)=C(C)N3)c1 (stereo unspecified)	TDP1 cell noCPT 13µM, TDP1 cell CPT 20.6µM
COC(=O)c1ccc(COC(=O)CNC(=O)CNC(=O)c2ccc(OC)cc2)cc1	TDP1 cell noCPT inconclusive (no result: ClpP mod, TDP1 block)
COC(=O)[C@]1(Cc2ccccc2)N[C@H](CN(C)S(=O)(=O)c2ccc(-c3ccccc3)cc2)[C@@H]2C(=O)N(C)C(=O)[C@@H]21	TDP1 cell noCPT 20.6µM, TDP1 cell CPT 25.9µM
CNC(=S)N/N=C/c1ccc(C(C)C)cc1	TDP1 cell noCPT 7.3µM, TDP1 cell CPT 13µM (no result: TDP1 block)
